This is an account of results in PubChem BioAssay (NCATS).

Results filed as inconclusive are left out. Calls of active or inactive are those of the source. The call rests on the fitted dose curve; in most records, active means well fitted inhibition curve with a large enough effect in the signal ratio, with a control signal flat (not every such curve was filed as active); inconclusive means small, poorly fitted or top-dose-only effect, or effect the other way, or a change in a side signal; inactive means flat fitted curve, though single readings scatter; the % refers to the signal ratio.
On the % scale 0 is the no-effect control and ±100 the full control effect; potency means the concentration at half of the fitted maximal effect.

The assay is described as follows: qHTS Assay for Identification of Small Molecule Antagonists for NFkB Signaling Pathway (AID 895). The conditions noted are these: NFkB beta-lactamase reporter cells, FRET ratio 460/530; series mostly up to 38.3 µM; activity change, negative = inhibition: at the top concentration. Here is the method:
NIH Molecular Libraries Screening Centers Network [MLSCN]
NIH Chemical Genomics Center [NCGC]
The TNF alpha/NFkB signaling pathway was assayed in NFkB-bla cells (Invitrogen), a ME-180 cervical carcinoma line containing a stably integrated beta-lactamase reporter gene controlled by a NFkB response element. […] The assay was screened at the EC50 of TNF alpha activation to identify inhibitors of TNF alpha/NFkB signaling.
NCGC Assay Protocol Summary:
Cells were trypsinized, washed in assay medium (AM, OPTI MEM with 0.5% fetal bovine serum, 0.1 mM nonessential amino acids, 1 mM sodium pyruvate, 10mM HEPES pH 7.3, 100U/ml penicillin, and 100 ug/ml streptomycin) and plated at 1000 cells/5 uL/well into black clear-bottom 1536 well plates. After an overnight incubation at 37 C and 5% CO2, 23 nL of compound were delivered by a pin tool, 1 uL of TNF alpha (10 pM final concentration in AM) was added and plates were incubated at 37 C for 5 hrs. One uL of LiveBLAzerTM detector mix (Invitrogen) was added, the plates incubated at room temperature for 2 hrs, and fluorescence intensity at 460 and 530 nm emission was measured at 405 nm excitation by an Envision (Perkin Elmer).
In general terms: In qHTS, concentration-response curves come from the screen itself.
With `CCCn1c(=O)c2[nH]c(C3CCCC3)nc2n(CCCOC(=O)c2ccc(S(=O)(=O)F)cc2)c1=O`, the Potency is 10 µM (active). As for `NC(=O)CI`, the “activity change, negative = inhibition” value is -8.17% (inactive). On the same count and under the same terms, in the case of `OCc1cnc[nH]1` it was -4.36% (inactive); in that of `CCCN(CCC)CCc1c[nH]c2ccc(C(N)=O)cc12`, -12.4% (inactive); in that of `O=C(O)c1cc[c]([Hg][Cl])cc1`, 18% (inactive). Same read-out and setting: in the case of `NCCc1c[nH]c2ccc(C(N)=O)cc12` it was -8.05% (inactive); in that of `Clc1cc(I)cc(Cl)c1NC1=NCCN1`, -21.6% (inactive).

On to `NCCc1ccc(S(=O)(=O)F)cc1`, for which the “activity change, negative = inhibition” value was 0.32% (inactive). The same measure, in the same setting: next, `O=P(O)(O)C(Cl)(Cl)P(=O)(O)O`: 4.49% (inactive).

Turning to `CCCN(CCC)C1Cc2cc(OC)c(OC)cc2C1`, the “activity change, negative = inhibition” value was -25.7% (inactive).

Take `O=[N+]([O-])c1cc(O)c(O)c([N+](=O)[O-])c1`: the “activity change, negative = inhibition” value was -1.37% (inactive). Take `C[C@@H]1[C@@H]2Cc3ccc(O)cc3[C@@]1(C)CCN2CC1CC1`: the “activity change, negative = inhibition” value is 2.62% (inactive).

`CC(C)NP(=O)(NC(C)C)OP(=O)(NC(C)C)NC(C)C`: the “activity change, negative = inhibition” value was 8.52% (inactive).

For `NC(=O)c1cc(N2CC2)c([N+](=O)[O-])cc1[N+](=O)[O-]`, the “activity change, negative = inhibition” value was -6.61% (inactive). Same read-out and setting: in the case of `O=C1C=CC(=O)C=C1` it was -13.3% (inactive); in that of `NNC(=O)c1ccc(O)cc1`, 19% (inactive); in that of `Cc1[nH]c2ccc(O)cc2c1CCN`, -11.8% (inactive). On to `O=S1(=O)N(CCN2CC=C(c3c[nH]c4cc(F)ccc34)CC2)c2cccc3c2N1CCC3`, for which the “activity change, negative = inhibition” value is -6.83% (inactive). The same measure, in the same setting: in the case of `C[N+](C)(C)CCOC(=O)CBr` it was -27.3% (inactive); in that of `N#CCCN`, -2.13% (inactive); in that of `Clc1ccc(N2C[C@H]3CC[C@@H](C2)N3)nn1`, -3.34% (inactive). Consider `COc1ccc2[nH]c3c(c2c1)CCNC3`, for which the Potency is 5.01 µM (active).
